Inconclusive results are not listed. Values without a mark were called inactive. Calls follow the shape of the dose curve; as a rule, active = well fitted activation curve with a large enough effect; inconclusive = small, poorly fitted or top-dose-only effect; inactive = no such curve, though single readings can be large or run the other way.
Biological target: Rap guanine nucleotide exchange factor 3 (Homo sapiens) (UniProt O95398)
Test: Confirmatory qHTS for agonist of cAMP-regulated guanine nucleotide exchange factor 3 (EPAC1) (AID 1645881);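 also: EPAC1 catalysed release of BODIPY-GDP from Rap1B seen as fluorescence loss; 100% = effect of cAMP agonist control; nearly all actives have a fitted effect of over 75% in size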
Conditions: EPAC1 Rap1B BODIPY-GDP exchange fluorescence; series mostly up to 154 µM; activation: at the top concentration

Sequence of Rap guanine nucleotide exchange factor 3 (Homo sapiens) (O95398 whole entry, looked up): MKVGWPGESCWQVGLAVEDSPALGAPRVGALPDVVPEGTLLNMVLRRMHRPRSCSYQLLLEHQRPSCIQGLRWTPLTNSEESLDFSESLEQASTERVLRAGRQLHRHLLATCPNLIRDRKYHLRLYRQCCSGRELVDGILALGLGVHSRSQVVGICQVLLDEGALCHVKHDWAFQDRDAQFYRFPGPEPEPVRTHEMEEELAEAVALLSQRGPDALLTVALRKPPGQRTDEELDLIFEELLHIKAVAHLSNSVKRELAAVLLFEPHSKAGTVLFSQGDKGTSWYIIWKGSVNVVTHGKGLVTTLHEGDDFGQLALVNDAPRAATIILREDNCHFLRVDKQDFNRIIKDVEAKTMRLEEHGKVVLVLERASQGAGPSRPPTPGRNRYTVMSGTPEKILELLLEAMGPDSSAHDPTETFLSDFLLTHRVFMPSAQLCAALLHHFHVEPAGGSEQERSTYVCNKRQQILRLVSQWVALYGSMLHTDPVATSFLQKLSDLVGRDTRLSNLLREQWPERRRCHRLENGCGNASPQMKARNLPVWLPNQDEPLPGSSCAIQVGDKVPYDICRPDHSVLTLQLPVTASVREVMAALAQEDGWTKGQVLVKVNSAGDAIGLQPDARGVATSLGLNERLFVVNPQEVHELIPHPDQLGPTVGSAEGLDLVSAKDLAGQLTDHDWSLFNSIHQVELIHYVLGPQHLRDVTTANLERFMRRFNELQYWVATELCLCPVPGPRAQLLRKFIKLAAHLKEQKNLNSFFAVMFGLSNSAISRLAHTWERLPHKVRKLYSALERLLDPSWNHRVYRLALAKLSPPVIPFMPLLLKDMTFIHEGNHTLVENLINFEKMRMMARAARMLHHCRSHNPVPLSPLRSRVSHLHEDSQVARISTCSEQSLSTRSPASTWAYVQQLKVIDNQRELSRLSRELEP

Row | SMILES | activation [%]
1 | Cc1[nH]n(-c2ncc(-c3ccccc3)s2)c(=O)c1C(c1ccc(Br)cc1)C(C#N)C#N (stereo unspecified) | 1.54
2 | COC(=O)c1cc(Br)c(=O)n(Cc2ccc3c(c2)OCO3)c1 | 2.93
3 | CCN(CC)c1nc2ccccc2n(Cc2cccc(OC)c2)c1=O | 9.3
4 | Cc1cccn2cc(CCNC(=O)c3ccco3)nc12 | -8.12
5 | COCCCn1c(=N)c(C(=O)NCc2cccnc2)cc2c(=O)n3cccc(C)c3nc21 | 4.85
6 | O=C(Nc1nc2ccc(Cl)cc2s1)C1CCCO1 (stereo unspecified) | 11.2
7 | O=C(COc1ccccc1[N+](=O)[O-])Nc1cccc(C(=O)Nc2ccccc2C(=O)O)c1 | 3.04
8 | CC[C@]12c3[nH]c4cc(-c5ccco5)ccc4c3CCN1C(=O)[C@@H](CC(=O)NCCCOC)C[C@@H]2C(=O)N1CCN(C(=O)C2CC2)CC1 | 1.94
9 | O=C(/C=C/c1ccc(O)c(O)c1)O[C@@H]1C[C@](O)(C(=O)O)C[C@@H](O)[C@H]1O | 6.37
10 | Cc1ccc(SCc2nnc(N)s2)cc1 | 4.01
11 | O=C(NCCc1ccccc1)c1ccc2c(=O)[nH]c3c(C(=O)NCC4CCCO4)sc(=S)n3c2c1 (stereo unspecified) | -18.5
12 | O=C(Nc1ccccc1C(=O)O)c1cccc(S(=O)(=O)Nc2ccc(Br)cc2)c1 | -10.8
13 | O=C(CSc1nccn1C1CCCC1)Nc1cc(C(F)(F)F)ccc1Cl | 11.9
14 | NC(=O)c1ccsc1NC(=O)CS(=O)(=O)c1ccc(F)cc1 | 9.75
15 | O=C(O)c1ccc(/C=N/NC(=O)c2ccc(CN3c4cccc5cccc(c45)S3(=O)=O)cc2)cc1 | -2.92
16 | COc1ccc(NC(=O)CCCSc2nc(-c3ccco3)cc(C(F)(F)F)n2)cc1 | -16.5
17 | Cc1ccc(C(=O)/C=C/c2cc(Br)cc(Br)c2O)o1 | 1.04
18 | Cc1ccc(/C(O)=C2/C(=O)C(=O)OC2c2ccc(Cl)cc2)cc1 (stereo unspecified) | -3.55
19 | COc1cccc(OC)c1C(=O)NC(=S)NNC(=O)[C@H]1C[C@@H]1c1ccccc1 | 2.16
20 | CC(NC(=O)Nc1ccc(O)cc1)(C(F)(F)F)C(F)(F)F | -4.1
21 | O=C(O)CC1Sc2nc3ccccc3n2C1=O (stereo unspecified) | 6.87
22 | CCCc1nc2ccccc2c(=O)n1/N=C/c1ccc(O)c(O)c1 | 9.52

Biological target: Rap guanine nucleotide exchange factor 4 (Homo sapiens) (UniProt Q8WZA2)
Sequence (Q8WZA2 whole entry, looked up): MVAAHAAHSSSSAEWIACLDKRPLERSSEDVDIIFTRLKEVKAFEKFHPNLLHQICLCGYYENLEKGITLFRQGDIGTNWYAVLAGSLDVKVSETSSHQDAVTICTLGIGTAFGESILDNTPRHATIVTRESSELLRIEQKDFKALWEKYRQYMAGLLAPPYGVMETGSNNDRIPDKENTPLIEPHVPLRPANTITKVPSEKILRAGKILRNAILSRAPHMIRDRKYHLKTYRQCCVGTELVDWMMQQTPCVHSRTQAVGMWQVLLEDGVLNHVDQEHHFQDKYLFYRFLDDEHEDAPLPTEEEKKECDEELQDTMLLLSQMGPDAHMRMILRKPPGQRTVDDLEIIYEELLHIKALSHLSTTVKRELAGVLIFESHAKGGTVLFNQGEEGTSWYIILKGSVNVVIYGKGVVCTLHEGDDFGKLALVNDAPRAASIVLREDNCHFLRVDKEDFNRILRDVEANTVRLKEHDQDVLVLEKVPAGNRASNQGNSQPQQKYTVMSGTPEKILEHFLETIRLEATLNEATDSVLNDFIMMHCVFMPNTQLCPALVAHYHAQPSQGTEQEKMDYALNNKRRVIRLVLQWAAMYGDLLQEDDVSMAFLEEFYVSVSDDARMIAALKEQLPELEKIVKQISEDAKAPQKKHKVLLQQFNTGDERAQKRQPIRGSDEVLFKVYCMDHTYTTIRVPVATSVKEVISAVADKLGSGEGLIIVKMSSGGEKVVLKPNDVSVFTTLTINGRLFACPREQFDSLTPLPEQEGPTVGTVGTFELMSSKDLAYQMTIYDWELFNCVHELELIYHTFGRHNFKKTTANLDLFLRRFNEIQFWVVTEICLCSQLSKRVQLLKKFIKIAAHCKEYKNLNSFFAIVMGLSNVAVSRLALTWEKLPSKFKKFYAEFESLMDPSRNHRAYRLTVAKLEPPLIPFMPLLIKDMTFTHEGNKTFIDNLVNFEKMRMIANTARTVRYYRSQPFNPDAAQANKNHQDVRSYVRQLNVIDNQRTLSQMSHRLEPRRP
Test: Confirmatory qHTS for agonist of cAMP-regulated guanine nucleotide exchange factor 4 (EPAC2) (AID 1645884);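 also: nucleotide exchange releases bodipy-GDP from Rap1 and this lowers its fluorescence; % is scaled to controls: 0 for no effect and ±100 for the full control effect; nearly all actives have a fitted effect of over 65% in size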
Conditions: EPAC2 GEF activity, Rap1B-BODIPY-GDP fluorescence; series mostly up to 154 µM; activation: at the top concentration

Row | SMILES | activation
23 | CCc1nnc(NC(=O)c2ccc(-c3cccc(C(F)(F)F)c3)o2)s1 | 4.04% [at 17.1 µM, percent relative to cAMP agonist control]
24 | CCc1ccc(NC(=O)COC(=O)CCC2CCCC2)cc1 | 14.6%
25 | O=S(=O)(N/N=C/c1cccnc1)c1ccc(Cl)c(Cl)c1 | 4.19% [at 17.1 µM, percent relative to cAMP agonist control]
26 | Cc1ccc(NC(=O)Cn2nnc(-c3nc(-c4ccncc4)no3)c2N)c(C)c1 | -9.8% [at 83.8 µM, percent relative to cAMP agonist control]
27 | Cn1cc([C@]2(O)C(=O)Nc3c(F)cccc32)c2ccccc21 | 0%
28 | c1ccc(NN(Cc2cnccn2)c2ccccc2)cc1 | 1.23%
29 | C=CCOc1ccc(C2N3CC4(CC)CN2CC(CC)(C3)C4=O)cc1 (stereo unspecified) | 6.19% [at 17.1 µM, percent relative to cAMP agonist control]
30 | COc1ccc(C2c3ccsc3CCN2C(C)=O)cc1 (stereo unspecified) | 5.95%
31 | O=S(=O)(NCC1(N2CCOCC2)CCCCC1)c1ccc(Cl)cc1C(F)(F)F | 2.67%
32 | COC(=O)c1cc(Br)c(=O)n(CCc2ccc(F)cc2)c1 | 0.946%
33 | COc1cc(NS(=O)(=O)c2cc3[nH]c(=O)c(=O)[nH]c3cc2C)cc(OC)c1OC | 2.04% [at 17.1 µM, percent relative to cAMP agonist control]
34 | CSc1ccc(CC2C(=O)Nc3ccccc32)cc1 (stereo unspecified) | -3.65% [at 83.8 µM, percent relative to cAMP agonist control]
35 | COc1c(O)cc2oc(-c3ccc(O)c(O)c3)cc(=O)c2c1O | -10.5%
36 | COc1cccc(-n2ccn(CC(=O)NCc3ccc(C)cc3)c(=O)c2=O)c1 | 2.4% [at 83.8 µM, percent relative to cAMP agonist control]
37 | COc1cccc(-c2nc(SCC(=O)Nc3nc(-c4ccccc4)c(C)s3)[nH]c(=O)c2C#N)c1 | -23.9%
38 | Cc1ccccc1N=C(c1ccccc1)C1C(=O)c2ccccc2C1=O | 8.41% [at 17.1 µM, percent relative to cAMP agonist control]
39 | CCOc1cc(/C=C2\SC(=S)N(NS(=O)(=O)c3ccc(C)cc3)C2=O)ccc1O | -2.47%
40 | NS(=O)(=O)c1ccc(N=Nc2c[nH]c(=O)c(O)c2)cc1 | -0.126%
41 | Cc1[nH]n(-c2ncc(-c3ccccc3)s2)c(=O)c1C(c1ccc(Br)cc1)C(C#N)C#N (stereo unspecified) | 4.64% [at 17.1 µM, percent relative to cAMP agonist control]
